From PubChem
aSyn UTR act: Activators working through SNCA 5'UTR binding (MLPCN); 300,000 compounds, 7.1% hits; alpha-synuclein 5'UTR reporter, activators screen; AID 1814; activity score, % (tested at 7.5 µM), hits read low; in the data active = activity score below about -60%
Starred values were filed as active, the others as inactive. Not all results are given here.

Screening COc1nn(-c2ccccc2)c(=O)c(Cl)c1Cl returned aSyn UTR act -347*.
`C/C(=N\NC(=O)c1ccc(F)cc1)c1ccc(NC(=O)Cc2ccccc2)cc1` gave aSyn UTR act -75*.
Screening CC(=O)Oc1ccccc1-c1nc(/C=C/c2ccccc2)no1 returned aSyn UTR act -162*.
For COc1ccc2c(c1)CCc1c(C(=O)NCc3cccnc3)noc1-2 the results were aSyn UTR act -91*.
For CC(=O)c1ccc(NC(=O)COc2ccccc2C(=O)Nc2ccccc2)cc1 the results were aSyn UTR act -78*.
`Cc1cc(O)c(C(=O)Nc2cccc(Cl)c2)c(=O)n1C` gave aSyn UTR act -104*.
For COc1ccc(Cc2nc3ccc(C(=O)N(C)CCn4ccnc4)cc3o2)cc1OC the results were aSyn UTR act -78*.
COc1ccc(CNC[C@@H](CCCCN(C)Cc2ccc(OC)cc2)N2C[C@H](c3ccccc3)N(CCc3ccc(Cl)c(Cl)c3)C(=O)C2=O)cc1 was read as aSyn UTR act 92.
Screening COc1ccc(OCCn2cnc3ccccc32)cc1 returned aSyn UTR act -70*.
For CCOc1ccc(OCCN2C(=O)c3ccccc3C2=O)cc1 the results were aSyn UTR act -94*.
For Cn1c(/C=C/c2ccc(Cl)cc2)c([N+](=O)[O-])c(=O)n(C)c1=O the results were aSyn UTR act -147*.
O=C(CSc1nnc(-c2ccccc2Br)o1)N1CCOCC1 was read as aSyn UTR act -111*.
For CC(C)CNC(=S)NC(=O)c1ccccc1Cl the results were aSyn UTR act -93*.
`CC(C)c1ccc(OCc2ccc(C(=O)NN3CCN(C)CC3)o2)cc1` gave aSyn UTR act -134*.
CCOC(=O)C1(CCc2ccccc2)CCN(C(=O)CCn2cncn2)CC1 was read as aSyn UTR act -99*.
For O=C(Nc1ccc(Nc2ccccc2)cc1)c1ccccc1F the results were aSyn UTR act -174*.
Screening O=C(Nc1nc2ccccc2[nH]1)C1CCCO1 (stereo not drawn) returned aSyn UTR act -79*.
O=C(Nc1nnc(SCc2ccccc2)s1)C1=COCCO1 was read as aSyn UTR act -72*.
`O=C(O)c1cccc(NC(=S)N/N=C/c2cccc(O)c2)c1` gave aSyn UTR act 58.
For Nc1nc(CSC(=S)N2CCOCC2)nc(Nc2ccc(F)cc2)n1 the results were aSyn UTR act -70*.
For CCOC(=O)Cc1csc(NC(=O)c2ccc(Cl)s2)n1 the results were aSyn UTR act -119*.
For O=C(COc1ccc(F)cc1)c1ccc2c(c1)CCCC2 the results were aSyn UTR act -133*.
`CCN(CC)C(=O)C(C)N(C#N)c1nc(Cl)nc(N(C)C)n1` (stereo not drawn) gave aSyn UTR act -122*.
Cc1csc(NC(=O)C2COc3ccccc3O2)n1 (stereo not drawn) was read as aSyn UTR act 62.
`Nc1ccc2c(c1)COc1ccccc1O2` gave aSyn UTR act -133*.
O=C(c1cccs1)N(C(=O)c1cccs1)c1ccc(Br)cn1 was read as aSyn UTR act -144*.
For O=[N+]([O-])c1ccc(NNC(=S)Nc2ccc(F)cc2)cc1 the results were aSyn UTR act -157*.
COc1cccc(/C=N/n2c(N)nc3ccccc32)c1OC was read as aSyn UTR act -154*.
`C[C@@H]1CC=C[C@H]2[C@H]1C(=O)N(Cc1ccccc1)[C@H]2c1ccc(-c2cc3ccccc3s2)cc1F` gave aSyn UTR act -138*.
`CC(=O)c1ccc(NC(=O)[C@@H]2CCCN2C(=O)OC(C)(C)C)cc1` gave aSyn UTR act -94*.
Screening Nc1n[nH]c(N)c1N=Nc1cccc(C(F)(F)F)c1 returned aSyn UTR act -65*.
For O=c1[nH]c(=O)n([C@H]2C[C@H](O)[C@@H](CO)O2)cc1F the results were aSyn UTR act 80.
`COc1ccccc1C(=O)N/N=C(\C)c1ccc(NC(=O)Cc2ccccc2)cc1` gave aSyn UTR act -104*.
Screening CCOC(=O)Nc1ccc(Oc2ccccc2)cc1 returned aSyn UTR act -96*.
For CCOC(=O)c1cc(=O)n2c(nc3ccccc32)[nH]1 the results were aSyn UTR act -99*.
CC(=O)Cn1nnc2sc(-c3ccccc3)cc2c1=O was read as aSyn UTR act -90*.
Screening CCCS(=O)(=O)N1CCCC(C(=O)Nc2ccc3c(c2)CCC3)C1 (stereo not drawn) returned aSyn UTR act -71*.
For CC(=O)c1ccc(NC(=O)C(C)OC(=O)c2ccc3c(c2)nc(C)n3-c2ccccc2)cc1 (stereo not drawn) the results were aSyn UTR act -91*.
For Cn1cccc1C(=O)C(=O)Nc1cccc(Cl)c1Cl the results were aSyn UTR act -148*.
`O=C(O)c1ccc2c3c(ncnc13)-c1ccccc1C2=O` gave aSyn UTR act 107.
O=C(NC1=NCCS1)c1cccc(Br)c1 was read as aSyn UTR act -75*.
Cn1c(SCc2ccccc2F)nnc1-c1cnccn1 was read as aSyn UTR act -187*.
Screening O=C(N/N=C/c1ccccc1[N+](=O)[O-])C(=O)N1CCCC1 returned aSyn UTR act -72*.
Clc1ccc(-c2cc(CSc3ccccc3)on2)cc1 was read as aSyn UTR act -181*.
For Cc1cccc(NC(=O)Cc2c(F)cccc2Cl)n1 the results were aSyn UTR act -103*.
`O=C(c1ccc(CS(=O)c2ccccc2Cl)o1)N1CCN(c2ccccc2)CC1` (stereo not drawn) gave aSyn UTR act 110.
Cc1ccc(Nc2nc(N)nc(CSc3nccn3C)n2)c(C)c1 was read as aSyn UTR act -101*.
`Cc1ccc(C(=O)Nc2ccc(Cl)cc2C)c(Cl)c1` gave aSyn UTR act -71*.
`C#Cc1cccc(NC(=O)c2ccc(Cl)cc2Cl)c1` gave aSyn UTR act -185*.
Screening CSc1cccc(NC(=O)N2CCCC(CNS(=O)(=O)Cc3ccccc3)C2)c1 (stereo not drawn) returned aSyn UTR act -98*.
For COc1cc(/C=N/O)ccc1OCc1ccc(Cl)cc1 the results were aSyn UTR act -97*.
`CC(=O)c1cc(C#N)c(SCC(=O)OC(C)(C)C)nc1C` gave aSyn UTR act -116*.
O=C(NCc1ccco1)Nc1ccc(Br)cc1 was read as aSyn UTR act -119*.
`CC(=O)Nc1ccccc1C(=O)C(=O)Nc1ccc(C)c(F)c1` gave aSyn UTR act -264*.
Cc1noc(/C=C/c2ccccn2)c1[N+](=O)[O-] was read as aSyn UTR act -211*.
`CN(C)CCNC(=O)c1cc2c(s1)-c1ccc(Cl)cc1SC2` gave aSyn UTR act 100.
Screening CN(C(=O)OC(C)(C)C)c1ccc(-c2nc3ccccc3s2)cc1 returned aSyn UTR act 104.
For O=C(Nc1ccccc1)c1cnc[nH]1 the results were aSyn UTR act -68*.
Screening O=C(COc1ccc2cc(Br)ccc2c1)N1CCCC1 returned aSyn UTR act -62*.
COc1ccc(Cn2c(SCc3ccccc3C)nc3cc(OC)c(OC)cc3c2=N)cc1 was read as aSyn UTR act 93.
`Cc1ccc2nc(-c3cc(-c4ccccc4)no3)cn2c1` gave aSyn UTR act 86.
For O=C(c1cnn2cccnc12)N1CCN(c2ccccc2)CC1 the results were aSyn UTR act -64*.
`CC(=O)N(Cc1ccc(F)cc1)C1=C(NCCc2ccccc2)C(=O)c2ccccc2C1=O` gave aSyn UTR act 70.
For O=C(c1ccc(-n2cccn2)cc1)N1CCc2ccccc2C1 the results were aSyn UTR act -63*.
